In PubChem BioAssay (Tox21):
Records with an inconclusive call do not appear. Where a call stands in place of a potency, no number is given. Values without a mark were called inactive. The source made the active and inactive calls. Unless noted, the call rests on the fitted dose curve; in most records, active means well fitted curve in the direction sought with a large enough effect in the repeat runs; inconclusive means weak or mixed curves; inactive means no such curve, though single readings can be large; an effect the other way counts as inactive or inconclusive.

Key:
[1] = target: Retinoic acid receptor RXR-alpha (Homo sapiens) (UniProt P19793); assay: qHTS assay to identify small molecule agonists of the RXR signaling pathway (AID 1159527; calls by dose curve; further: nearly all actives have a fitted effect of over 35% in size)
Retinoic acid receptor RXR-alpha (Homo sapiens), sequence (P19793 whole entry, looked up): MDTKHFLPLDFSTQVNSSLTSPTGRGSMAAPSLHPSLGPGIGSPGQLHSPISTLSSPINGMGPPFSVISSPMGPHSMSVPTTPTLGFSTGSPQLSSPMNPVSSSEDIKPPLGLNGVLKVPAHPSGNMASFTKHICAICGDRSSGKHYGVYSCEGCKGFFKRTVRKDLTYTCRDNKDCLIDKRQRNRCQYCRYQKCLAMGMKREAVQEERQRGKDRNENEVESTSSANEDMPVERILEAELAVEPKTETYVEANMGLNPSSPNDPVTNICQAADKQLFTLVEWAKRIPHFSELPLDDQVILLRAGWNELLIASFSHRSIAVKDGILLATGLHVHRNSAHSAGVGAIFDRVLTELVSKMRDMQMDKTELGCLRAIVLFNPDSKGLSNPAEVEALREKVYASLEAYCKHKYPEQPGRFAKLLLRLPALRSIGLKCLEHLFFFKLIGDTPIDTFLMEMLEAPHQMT
In short: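 GeneBLAzer RXR-alpha-UAS-bla HEK 293T cells in medium with 2% charcoal-stripped FBS, pre-incubated 5 hr at 37 C, then exposed to compounds 16 hr. Beta-lactamase reporter read by FRET substrate, 2 hr room temperature, 460/530 nm emission.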

[2] = qHTS assay to identify small molecule agonists of the RXR signaling pathway - cell viability counter screen (AID 1159529); further: series mostly up to about 77 µM; nearly all actives have a fitted effect of over 50% in size
In short: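 RXR-alpha-UAS-bla HEK 293T cells in medium with 2% charcoal-stripped FBS were preincubated 5 hr, then exposed to compounds for 16 hr at 37 C. Viability was read as CellTiter-Glo luminescence after 30 min at room temperature.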

[3] = qHTS assay to identify small molecule antagonists of the retinoid acid receptor (RAR) signaling pathway - cell viability counter screen (AID 1159551); further: nearly all actives have a fitted effect of over 35% in size
In short: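 Cells (C3RL4) are plated, incubated overnight, dosed with compound in DMSO, then given retinol at 1 uM final. After 6 h at 37 C, CellTiter-Glo is added and luminescence read following 30 min at room temperature.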

[4] = qHTS assay to identify small molecule antagonists of the retinoic acid receptor (RAR) signaling pathway (AID 1159552; further: nearly all actives have a fitted effect of over 50% in size)
In short: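 RARE-luc C3RL4 cells; cpds + 1 uM (final) retinol, 6 hr, 37 C/5% CO2; luciferase reagent, 30 min RT, luminescence readout. Inhibitors of retinol-driven signal scored.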

[5] = qHTS assay to identify small molecule agonists of the retinoic acid receptor (RAR) signaling pathway (AID 1159553)
In short: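 Seed C3RL4 reporter cells at 1,000 per well and incubate overnight at 37 C. Add compounds in DMSO, incubate 6 hr. Add luciferase reagent, wait 30 min at room temperature, read luminescence.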

[6] = qHTS assay to identify small molecule antagonists of the estrogen related receptor (ERR) signaling pathway from Tox21 library - cell viability counter screen (AID 1224834); further: nearly all actives have a fitted effect of over 30% in size
In short: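 ERR cells, 2,000/well; 6 h settle at 37 C/5% CO2; pin-tool compound transfer in DMSO; 17.5 h at 37 C; CellTiter-Fluor, 30 min; fluorescence intensity.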

[7] = target: Luciferin 4-monooxygenase (Photinus pyralis) (UniProt P08659); assay: qHTS assay to identify small molecule inhibitors of firefly luciferase (AID 1224835); further: series mostly up to about 120 µM; nearly all actives have a fitted effect of over 25% in size
Luciferin 4-monooxygenase (Photinus pyralis), sequence (P08659 whole entry, looked up): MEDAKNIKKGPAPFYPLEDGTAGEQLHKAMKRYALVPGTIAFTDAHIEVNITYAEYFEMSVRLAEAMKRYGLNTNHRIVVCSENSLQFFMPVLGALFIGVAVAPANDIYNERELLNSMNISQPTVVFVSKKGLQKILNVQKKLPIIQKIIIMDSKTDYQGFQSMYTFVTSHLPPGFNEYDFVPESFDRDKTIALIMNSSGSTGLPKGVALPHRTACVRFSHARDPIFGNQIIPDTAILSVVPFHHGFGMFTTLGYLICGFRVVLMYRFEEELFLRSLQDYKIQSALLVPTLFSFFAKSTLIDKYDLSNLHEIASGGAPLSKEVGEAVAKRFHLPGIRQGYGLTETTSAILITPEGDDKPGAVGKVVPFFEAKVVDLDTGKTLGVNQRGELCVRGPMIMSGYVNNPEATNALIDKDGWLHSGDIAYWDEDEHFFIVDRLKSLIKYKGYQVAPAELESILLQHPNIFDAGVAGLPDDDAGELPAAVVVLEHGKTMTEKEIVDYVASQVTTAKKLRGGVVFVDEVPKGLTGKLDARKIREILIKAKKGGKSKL
In short: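 Biochemical qHTS: compounds run as interplate titrations against purified firefly enzyme, with D-luciferin and ATP each at its KM concentration. Light output recorded by CCD imaging.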

[8] = qHTS assay to identify small molecule agonists of the constitutive androstane receptor (CAR) signaling pathway - cell viability counter screen (AID 1224836); further: series mostly up to about 92 µM; nearly all actives have a fitted effect of over 45% in size
In short: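 HepG2 cells stably carrying hCAR and a CYP2B6-2.2kb reporter were plated 4 h, then given compounds at 15 concentrations plus PK11195 (final 0.75 uM). After 23 h at 37 C, viability was read by CellTiter-Fluor fluorescence.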

[9] = qHTS assay to identify small molecule antagonists of the constitutive androstane receptor (CAR) signaling pathway - cell viability counter screen (AID 1224837); further: series mostly up to about 92 µM; nearly all actives have a fitted effect of over 45% in size
In short: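 Viability was measured with CellTiter-Fluor in a HepG2 line carrying stably transfected hCAR and a CYP2B6-2.2kb construct. Cells were exposed for 23 hr at 37 C to 15 compound concentrations with 50 nM CITCO as agonist.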

[10] = target: Nuclear receptor subfamily 1 group I member 3 (Homo sapiens) (UniProt Q14994); assay: qHTS assay to identify small molecule antagonists of the constitutive androstane receptor (CAR) signaling pathway (AID 1224838); further: nearly all actives have a fitted effect of over 40% in size
Nuclear receptor subfamily 1 group I member 3 (Homo sapiens), sequence (Q14994 whole entry, looked up): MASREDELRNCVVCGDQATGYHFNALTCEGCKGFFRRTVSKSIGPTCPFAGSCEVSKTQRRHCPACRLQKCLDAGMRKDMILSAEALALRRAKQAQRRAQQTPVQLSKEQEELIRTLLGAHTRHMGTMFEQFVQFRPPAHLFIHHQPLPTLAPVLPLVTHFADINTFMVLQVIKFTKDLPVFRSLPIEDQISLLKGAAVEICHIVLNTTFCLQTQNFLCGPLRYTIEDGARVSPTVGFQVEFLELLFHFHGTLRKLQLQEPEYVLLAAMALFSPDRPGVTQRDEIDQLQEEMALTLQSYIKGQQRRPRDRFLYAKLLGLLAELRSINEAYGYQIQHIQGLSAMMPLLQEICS
In short: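 Antagonist mode used CITCO at a final 50 nM to activate CAR in human hepatoma HepG2 cells carrying stable hCAR and a 2.2 kb CYP2B6 promoter-luciferase construct. Compounds were tested at 15 concentrations over 24 h, with luminescence as the end point.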

[11] = target: Nuclear receptor subfamily 1 group I member 3 (Homo sapiens) (UniProt Q14994); assay: qHTS assay to identify small molecule agonists of the constitutive androstane receptor (CAR) signaling pathway (AID 1224839); further: nearly all actives have a fitted effect of over 15% in size; further: potency means the concentration at half of the fitted maximal effect
In short: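 HepG2 cells stably expressing hCAR and a CYP2B6-2.2kb luciferase reporter were treated with compounds at 15 concentrations plus 0.75 uM PK11195 (final) for 24 h at 37 C; luminescence was read after ONE-Glo addition.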

[12] = qHTS assay to identify small molecule antagonists of the estrogen related receptor signaling pathway with the pleiotropic PPARgamma coactivator (PGC) from Tox21 10K library - cell viability counter screen (AID 1224840; active means well fitted cell-killing curve with a large enough effect in the repeat runs, not every such curve was filed as active; further: nearly all actives have a fitted effect of over 40% in size)
In short: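 Multiplexed viability counter screen in the PGC/ERR cell line: cells treated with DMSO-dissolved compounds for 17.5 hours at 37 C, then viability measured as CellTiter-Fluor fluorescence.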

[13] = target: Thyrotropin receptor (Homo sapiens) (UniProt P16473); assay: qHTS assay to identify small molecule agonists of the thyroid stimulating hormone receptor (TSHR) signaling pathway (AID 1224843; calls by dose curve; further: nearly all actives have a fitted effect of over 45% in size; further: potency means the concentration at half of the fitted maximal effect)
Thyrotropin receptor (Homo sapiens), sequence (P16473 whole entry, looked up): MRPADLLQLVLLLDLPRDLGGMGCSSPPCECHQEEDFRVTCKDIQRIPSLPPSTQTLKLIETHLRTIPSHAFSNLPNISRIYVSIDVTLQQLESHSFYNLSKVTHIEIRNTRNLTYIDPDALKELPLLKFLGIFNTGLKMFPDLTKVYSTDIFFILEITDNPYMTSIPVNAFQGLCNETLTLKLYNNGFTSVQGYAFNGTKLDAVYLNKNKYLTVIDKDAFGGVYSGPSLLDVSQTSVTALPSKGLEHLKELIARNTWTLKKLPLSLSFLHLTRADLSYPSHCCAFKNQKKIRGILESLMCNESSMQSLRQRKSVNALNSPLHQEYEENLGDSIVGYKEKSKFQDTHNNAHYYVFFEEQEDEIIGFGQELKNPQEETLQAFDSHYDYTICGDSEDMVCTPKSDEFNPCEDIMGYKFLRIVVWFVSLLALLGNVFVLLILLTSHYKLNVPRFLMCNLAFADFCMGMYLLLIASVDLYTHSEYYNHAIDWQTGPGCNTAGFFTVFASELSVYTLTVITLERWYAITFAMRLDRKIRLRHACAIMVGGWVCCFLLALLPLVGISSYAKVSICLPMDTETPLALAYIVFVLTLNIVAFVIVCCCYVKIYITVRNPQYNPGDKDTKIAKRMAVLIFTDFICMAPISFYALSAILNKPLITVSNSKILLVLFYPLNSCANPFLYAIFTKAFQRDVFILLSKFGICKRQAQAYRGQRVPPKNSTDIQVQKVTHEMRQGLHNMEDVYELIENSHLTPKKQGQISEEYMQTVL
In short: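 HEK293/TSHR, 800 cells/well; cpd 30 min RT; add cAMP-d2 + anti-cAMP-cryptate, 1 h RT; fluorescence read on plate reader. 15-pt titration, n=3.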

[14] = qHTS assay to identify small molecule antagonists of the estrogen related receptor signaling pathway with the pleiotropic PPARgamma coactivator (PGC) from Tox21 10K library (AID 1224841; call rule not given here; further: actives are mostly falling curves and most rising ones were filed inactive; nearly all actives have a fitted effect of over 50% in size; further: potency means the concentration at half of the fitted maximal effect)
In short: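 Steps: plate 2,000 PGC/ERR cells per well; incubate 6 h at 37 C with 5% CO2; transfer compounds from DMSO stocks by pin tool; incubate 18 h at 37 C; add One-Glo; measure luminescence 30 min later.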

[15] = qHTS assay to identify small molecule agonists of the estrogen related receptor signaling pathway with the pleiotropic PPARgamma coactivator (PGC) from Tox21 10K library (AID 1224842); further: nearly all actives have a fitted effect of over 15% in size
In short: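 PGC/ERR reporter cell line, 2,000 cells per well, incubated 6 h at 37 C before 23 nL compound in DMSO was added. After 18 h at 37 C, One-Glo luminescence read following 30 min at room temperature.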

Row | SMILES | Potency [1] | Potency [2] | Potency [3] | Potency [4] | Potency [5] | Potency [6] | Potency [7] | Potency [8] | Potency [9] | Potency [10] | Potency [11] | Potency [12] | Potency [13] | Potency [14] | outcome [15]
1 | CC(C=O)Cc1ccc2c(c1)OCO2 (centres undefined) | inactive | inactive | inactive | inactive | inactive | inactive | inactive | inactive | inactive | inactive | inactive | inactive | inactive |  | 
2 | COP(=S)(OC)Oc1c(Cl)cc(C)cc1Cl | inactive | inactive | inactive |  | inactive | inactive |  | inactive | inactive | inactive | 27.3 µM (active) |  |  | inactive | inactive
3 | ClCCCN1CCN(c2cccc(Cl)c2)CC1 | inactive | inactive | inactive | inactive | inactive | inactive | inactive |  | inactive | inactive |  | inactive | inactive | inactive | inactive
4 | CCC(=O)C(CCN(C)C)(c1ccccc1)c1ccccc1 | inactive | inactive | inactive |  | inactive | inactive | inactive | inactive | inactive |  | inactive | inactive |  |  | 
5 | Clc1ccccc1N1CCNCC1 | inactive | inactive | inactive | inactive | inactive | inactive | inactive | inactive | inactive |  |  | inactive | inactive |  | 
6 | CC(Cl)(Cl)[N+](=O)[O-] | inactive | inactive | inactive | inactive | inactive | inactive | inactive | inactive | inactive | inactive | inactive | inactive | inactive | inactive | inactive
7 | OC(c1ccccc1)(c1ccccc1)C1CCNCC1 | inactive | inactive | inactive |  | inactive | inactive | inactive | inactive | inactive |  |  | inactive | inactive |  | 
8 | CSc1ccc(C(=O)C(C)(C)N2CCOCC2)cc1 | inactive | inactive | inactive | inactive | inactive | inactive | inactive | inactive | inactive | inactive | 30.6 µM (active) | inactive | 2.73 µM (active) |  | inactive
9 | CNC(=O)Oc1ccccc1C1OCCO1 | inactive | inactive | inactive | inactive | inactive | inactive | inactive | inactive | inactive | inactive | inactive | inactive |  | inactive | inactive
10 | CN(N=O)C(N)=O | inactive | inactive | inactive | inactive |  | inactive | inactive | inactive | inactive | inactive | inactive | inactive |  |  | 
11 | CC(C)[N+](=O)[O-] | inactive | inactive | inactive | inactive | inactive | inactive | inactive | inactive | inactive | inactive | inactive | inactive | inactive |  | 
12 | CC1COC2(c3ccccc3Cl)c3cc(Cl)ccc3NC(=O)CN12 (centres undefined) | inactive | inactive | inactive |  | inactive |  | inactive | inactive | inactive |  | inactive | inactive | inactive | 21.1 µM (active) | inactive
13 | C#CCN1C(=O)COc2cc(F)c(N3C(=O)C4=C(CCCC4)C3=O)cc21 | inactive | inactive | inactive | inactive | inactive | inactive | inactive | inactive | inactive | inactive | 48.6 µM (active) | inactive | inactive |  | inactive
14 | O=C1CN2CCOC2(c2ccccc2Cl)c2cc(Cl)ccc2N1 (centres undefined) | inactive | inactive | inactive | inactive | inactive | inactive | inactive | inactive | inactive | inactive |  | inactive | inactive |  | 
15 | ClC(Cl)Br | inactive | inactive | inactive |  | inactive | inactive | inactive | inactive | inactive | inactive | inactive | inactive | inactive |  | 
16 | Cc1cc(C)nc(Nc2ccccc2)n1 | inactive | inactive | inactive | inactive |  | inactive | inactive | inactive | inactive | inactive | 61.1 µM (active) | inactive | inactive | inactive | inactive
17 | CCC1(c2ccccc2)C(=O)NC(=O)NC1=O | inactive | inactive | inactive |  |  | inactive | inactive | inactive | inactive | inactive | inactive | inactive | inactive |  | 
18 | CCOP(=O)(N=C1SCCS1)OCC | inactive | inactive | inactive |  |  | inactive | inactive | inactive | inactive | inactive | inactive |  | inactive |  | 
19 | c1ccc(N2CCNCC2)cc1 | inactive | inactive | inactive |  |  | inactive | inactive | inactive | inactive | inactive | inactive | inactive | inactive |  | 
20 | CC(C)NCC(O)c1ccc(N)c(C#N)c1 (centres undefined) | inactive | inactive | inactive |  |  | inactive | inactive | inactive | inactive | inactive |  | inactive | 0.0021 µM (active) |  | 
21 | ClC(Cl)(Cl)C(Cl)(Cl)Cl | inactive | inactive | inactive |  |  | inactive | inactive | inactive | inactive |  |  | inactive |  |  | 
